Source: PubChem BioAssay
Compounds with a hit are over-represented: about 1.4% of the library has one in this group of screens.
MsrA inhibitor – bovine MsrA enzyme inhibitors, primary screen, biochemical, absorbance, HTS; Methionine sulfoxide reductase A (Bos taurus); purified bovine MsrA, absorbance read-out; inhibition, % at 15.5 µM; 360,000 compounds, 0.75% hits; AID 651718, 2012;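 also: 0% = vehicle wells with enzyme and 100% = reference inhibitor wells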
14-3-3 Bad inh – inhibitors of 14-3-3 zeta/Bad binding, primary screen, biochemical, TR-FRET, bovine 14-3-3 zeta. 14-3-3 protein zeta/delta (Bos taurus), P63103. TR-FRET 14-3-3zeta/Dy647-pBad peptide displacement, 1 h. inhibition, % at 21.7 µM. 220,000 compounds, 0.71% hits;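 active = inhibition above about 70%, limit read from the data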;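 also: 0% = full 14-3-3 plus peptide FRET controls and 100% = background without 14-3-3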
pCIP destab – p/CIP-EGFP fusion destabilizers, primary screen, fluorescence, F442A cells; Q05BA5; 16 h; decrease of EGFP signal, % at 10 µM; 290,000 compounds, 0.01% hits;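 active = EGFP signal decrease of at least 30% at 10 µM or well 3 SD below plate mean, unless failing retest; inactive = the rest, including hits failing retest or dose response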
Target sequence (Q05BA5 1-1403): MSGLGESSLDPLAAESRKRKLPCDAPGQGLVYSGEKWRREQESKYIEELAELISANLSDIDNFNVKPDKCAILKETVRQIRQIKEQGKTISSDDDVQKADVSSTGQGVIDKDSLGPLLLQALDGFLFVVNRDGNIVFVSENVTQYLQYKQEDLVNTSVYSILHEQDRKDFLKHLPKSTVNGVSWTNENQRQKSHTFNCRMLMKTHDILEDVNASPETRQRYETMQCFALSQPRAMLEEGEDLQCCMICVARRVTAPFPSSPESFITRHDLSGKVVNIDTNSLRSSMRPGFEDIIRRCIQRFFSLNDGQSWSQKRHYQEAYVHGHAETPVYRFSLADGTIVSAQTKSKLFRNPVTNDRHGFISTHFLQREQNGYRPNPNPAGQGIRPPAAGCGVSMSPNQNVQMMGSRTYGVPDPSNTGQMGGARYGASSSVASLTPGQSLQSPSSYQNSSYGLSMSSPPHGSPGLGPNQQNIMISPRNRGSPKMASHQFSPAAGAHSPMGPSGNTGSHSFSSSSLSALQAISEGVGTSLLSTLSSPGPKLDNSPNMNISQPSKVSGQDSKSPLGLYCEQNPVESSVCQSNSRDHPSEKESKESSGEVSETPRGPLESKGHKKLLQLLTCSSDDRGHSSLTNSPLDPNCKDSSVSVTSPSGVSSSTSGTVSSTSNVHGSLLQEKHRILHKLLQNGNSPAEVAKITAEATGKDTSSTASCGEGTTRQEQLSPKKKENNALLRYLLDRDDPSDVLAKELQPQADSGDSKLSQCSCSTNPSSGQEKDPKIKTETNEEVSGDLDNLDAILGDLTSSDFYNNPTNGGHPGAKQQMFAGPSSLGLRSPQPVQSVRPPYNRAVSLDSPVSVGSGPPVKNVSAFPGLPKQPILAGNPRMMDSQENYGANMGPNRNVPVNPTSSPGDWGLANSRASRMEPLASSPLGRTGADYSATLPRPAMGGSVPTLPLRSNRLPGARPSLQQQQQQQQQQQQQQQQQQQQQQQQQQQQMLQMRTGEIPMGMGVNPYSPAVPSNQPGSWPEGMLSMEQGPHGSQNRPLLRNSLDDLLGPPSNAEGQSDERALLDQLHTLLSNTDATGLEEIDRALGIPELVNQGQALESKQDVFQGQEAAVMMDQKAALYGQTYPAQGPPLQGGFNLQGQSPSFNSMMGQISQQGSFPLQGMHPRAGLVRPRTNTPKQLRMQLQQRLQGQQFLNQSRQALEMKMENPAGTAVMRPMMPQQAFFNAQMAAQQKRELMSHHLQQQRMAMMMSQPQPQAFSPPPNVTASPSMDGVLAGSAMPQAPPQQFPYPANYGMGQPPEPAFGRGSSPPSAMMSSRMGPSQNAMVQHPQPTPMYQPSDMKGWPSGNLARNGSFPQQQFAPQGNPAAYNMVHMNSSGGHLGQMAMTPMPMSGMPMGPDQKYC
MsrA act – bovine MsrA enzyme activators, primary screen, biochemical, absorbance, HTS. Methionine sulfoxide reductase A (Bos taurus). AID 602163, 2012. 360,000 compounds, 0.3% hits. activation, % at 10.6 µM. purified bovine MsrA, absorbance read-out; in the data active = activation above about 7.5%;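 also: 0% = vehicle and 100% = reference activator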
MsrA conf – bovine MsrA inhibitors, retest, confirmation, biochemical, absorbance, HTS; AID 651822, 2012; 2,300 compounds, 41% hits; purified bovine MsrA, absorbance read-out; inhibition, % at 15.5 µM; shares compounds with MsrA inhibitor;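 also: coupled to thioredoxin reductase with NADPH and selenocystamine and DMSO as substrate; 0% = vehicle only and 100% = full effect of reference inhibitor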
An asterisk follows results filed as active; . = no result shown. Rule as the data show it, unless noted: active = inhibition above about 4.5%; inactive = the rest.

SMILES	MsrA inhibitor	14-3-3 Bad inh	pCIP destab	MsrA act	MsrA conf
CC(=O)C1=C(C)N(CC(C)C)C(=S)NC1c1ccc(Br)cc1 (stereo not drawn)	1	.	.	.	.
COc1ccc(-c2cc(C(F)(F)F)nc(S(C)(=O)=O)n2)cc1	5.4*	-4	-9	-9	2
N#CC1=C(N)Oc2ccc3ccc(O)cc3c2C1c1cccnc1 (stereo not drawn)	6.7*	-8	-1	-6	6.6*
O=C(COc1ccccc1)N/N=C/c1sc(=O)n(Cc2cccc(C(=O)O)c2)c1Cl	3	2	-11	-3	.
c1ccc2nc(-c3nc4ccccc4[nH]3)ccc2c1	5.0*	-12	-4	-4	4.7*
O=C1COc2cc(ccc2[N+](=O)[O-])Oc2ccc(cc2Cl)C(=O)CCCCO1	5.2*	.	.	-6	5.1*
COC(=O)c1cc2c(c3c4cc(C)ccc4n(S(=O)(=O)c4ccc(C)cc4)c13)C(=O)N(C)C2	1	.	.	.	.
COc1ccc(S(=O)(=O)Nc2cccc3ccc(O)cc23)cc1	-1	.	.	-9	.
Cc1csc2ncc(C(=O)N3CCCc4ccccc43)c(=O)n12	4.7*	-2	-10	-3	3
NS(=O)(=O)c1ccc(O)c(N2C(=O)c3cccc4c(C(=O)O)ccc(c34)C2=O)c1	5.0*	2	0	-1	4
Oc1oc(-c2ccccc2)nc1/C=N/c1ccccn1	2	-11	-16	-16	.
CCOC(=O)C1(Cc2cccc(OC)c2)CCN(Cc2cccc(OC)c2OC)CC1	0	-3	-22	0	.
COC(=O)CSC1=C(C#N)C(=O)NC(c2ccccc2)S1 (stereo not drawn)	6.1*	7	0	-19	4.8*
O=C(NN=Cc1ccc(F)cc1)c1ccccc1NS(=O)(=O)c1cccs1	1	.	.	-5	.
CC1(C)C2CCC(C2)C1(C)NC(=O)CN1CCCC1 (stereo not drawn)	1	.	-6	-2	.
COc1nc(-c2ccccc2)ccc1-c1noc(-c2ccccc2)n1	0	-2	2	4	.
Nc1nc2c(ncn2[C@@H]2O[C@H](C(=O)N[C@H](Cc3ccccc3)C(=O)NC3CCCCC3)[C@@H](O)[C@H]2O)c(=O)[nH]1	1	.	.	.	.
Cc1ccc(-c2c(C)cc3oc(=O)cc(-c4ccccc4)c3c2C)cc1	0	.	.	-2	.
O=C(N/N=C/c1ccncc1)c1cc2ccccc2o1	5.8*	15	-15	-3	4
COC(=O)C1=C(C)N(Cc2ccc(Br)cc2)C(=S)NC1c1cccc(Br)c1 (stereo not drawn)	1	.	.	.	.
COc1ccc(/C=C/c2cc(-c3ccc(C)cc3)o[n+]2C)cc1	5.0*	-2	-19	-6	4
O=C(CN1C(=O)S/C(=C\c2ccccc2)C1=O)NC1CCS(=O)(=O)C1 (stereo not drawn)	5.3*	.	-12	-2	4
COCc1cc(N2CCNC[C@@H]2C)ccc1N1C[C@@H](C)O[C@@H](C)C1	-1	.	.	.	.
Cc1ccc(C2=NS(=O)(=O)N(C)C(C(=O)N3CCCCC3)=C2)cc1	5.0*	.	7	-3	3
CCCCc1cc(=O)oc2c(CN(C)C)c(O)c(Cl)cc12	5.0*	.	5	-5	2
SMILES	MsrA inhibitor	14-3-3 Bad inh	pCIP destab	MsrA act	MsrA conf
COc1ccccc1CCn1cnc(-c2ccc(F)cc2)c1C(C)C	-1	.	.	.	.
CCOc1cc(CNCc2ccncc2)cc(Br)c1OCc1ccc(F)cc1	0	61	-6	-1	.
O=C(O)c1ccc(/C=N/NC(=O)c2ccc(NS(=O)(=O)c3cccs3)cc2)cc1	5.5*	-2	-14	-5	5.5*
CCC(=O)N1c2ccccc2NC2=C(C(=O)CCC2)C1c1cccnc1 (stereo not drawn)	4.8*	10	-2	-5	3
COc1cc(OC)cc(C(=O)NC(C(=O)NNC(=O)CN(C)S(=O)(=O)c2ccc(C)cc2)C(C)C)c1 (stereo not drawn)	1	.	.	-3	.
CCOc1cc(/C=N/NC(=O)c2ccc(CN3CCOCC3)cc2)ccc1OC	5.3*	-26	-3	-12	4
N#Cc1c(NC(=S)NC(=O)c2ccccc2)sc2c1CCC2	-1	-3	-5	-1	.
O=C(C(=O)N1CCC(CNS(=O)(=O)Cc2ccccc2)CC1)c1cccs1	0	.	.	.	.
Cc1cc(/C=C(\C#N)c2nnc(N3CCOCC3)n2-c2ccccc2)c(C)n1-c1ccccc1	.	-13	-8	.	.
COc1ccc(-c2cc(=O)c3ccccc3o2)cc1	2	6	18	-4	.
COc1cc(/C=N/NC2=NS(=O)(=O)c3ccccc32)cc(OC)c1OC	5.5*	.	2	-4	4.6*
O=C(O)c1ccc(N/N=C/c2cccc(F)c2)cc1	6.8*	-4	-11	-2	6.7*
O=C(OCc1ccccc1)N1CCC2CC1c1cc(Cl)ccc12 (stereo not drawn)	-1	.	.	-1	.
C/C(=N\Nc1ccc(C(=O)O)cc1)c1ccc(-n2ccnc2)cc1	6.5*	43	1	-3	4.5*
O=C(N/C(=C/c1ccc(Br)cc1)C(=O)N1CCOCC1)c1ccco1	1	.	-1	-3	.
Cc1ccc(NC(=O)c2sc3ncn(CC(=O)N4CCOCC4)c(=O)c3c2C)c(Br)c1	0	.	6	-1	.
O=C(N/N=C/c1ccc(O)c(O)c1)c1ccc(-n2cnnn2)cc1	4.8*	.	.	-3	4.6*
CSc1ccc(/C=N/NC(=O)c2ccccc2Cl)cc1	5.8*	-7	6	-8	4
O=C(CN1C(=O)S/C(=C\C=C\c2ccccc2)C1=O)Nc1ccc(C(=O)O)cc1	6.6*	3	-10	-11	4
CN(C)c1ccc(/C=N/NC(=O)c2nonc2N)cc1[N+](=O)[O-]	4.9*	-12	-18	-5	4
O=Cc1c(-c2ccccc2)nc2ccccn12	13*	-1	-9	-2	10*
Cc1cccc(NC(=O)COc2coc(CN3CCN(c4ccccc4)CC3)cc2=O)c1	-1	.	.	-5	.
Oc1ccc(/C=N/N=C/c2ccc(O)cc2)cc1	5.3*	-5	-14	-12	5.5*
CCOc1cc(C)cc2oc(=O)cc(-c3ccccc3)c12	6.5*	-4	-3	-1	5.1*
CCc1cccc(N=c2c([N+](=O)[O-])nn(-c3ccc(Cl)cc3)n2O)c1	5.4*	-11	-13	-3	5.3*
Cc1cc(C(=O)N/N=C/c2ccc[nH]2)n[nH]1	5.3*	-7	7	-6	4
COc1cc(C)ccc1OCCOCCOc1ccc(C)cc1[N+](=O)[O-]	1	2	5	-4	.
O=C(O)c1cccc(Cn2c(Cl)c(/C=N/NC(=O)c3ccc(O)cc3)sc2=O)c1	8.5*	8	-7	-7	5.5*
Cc1sc(N)nc1-c1c(C)n(C)c2ccccc12	0	.	-13	-3	.
